Molecules are shown by their SMILES. Among all 69,000 compounds or so, about 8,600 (12%) showed an effect of 50% or more. The sample holds strong results, similar compounds and a random draw of the others, so the mix is not that of the screen.

From ChEMBL document CHEMBL4513216, “Probing the Open Global Health Chemical Diversity Library for Multistage-Active Starting Points for Next-Generation Antimalarials” (ACS Infect Dis, 2020) come the findings set out here.

For this test, the system named is Plasmodium berghei. Put plainly: Screen against P. berghei liver stage (PbLuc), transformed with Luciferase, at 10uM. In kind it is functional, HepG2. The conditions noted are these: tested at 10 uM.
`COc1cccc(CNc2c(O)c(=O)c2=O)c1`: the INHIBITION is reported as 0.207%.

Turning to `Cc1ccc(N2CCCc3sc(C(=O)NCc4ccncc4)nc32)nn1`, the INHIBITION is on record as 42.5%.

As for `Cc1ccc(CNc2cc3[nH]c(O)nc3cc2C)cc1`, the INHIBITION is listed as -46.3%.

`Cc1ccc([C@@H]2CN(S(=O)(=O)c3ccccc3)C[C@H]2N(C)C)cc1`: the INHIBITION was 0.818%.

For the compound `O=C(CN1CCC(C(=O)c2cc(F)ccc2F)CC1)NC1CC1`, the INHIBITION is reported as 56.5%.

Regarding `CCNC(=O)[C@@H]1C[C@@H](N)CN1Cc1ccc(-c2ccccc2C#N)o1`, the INHIBITION is recorded as 23.9%.

As for `Cc1n[nH]cc1CNCc1cccc(OCC(F)(F)F)c1`, the INHIBITION turned out to be 66.3%.

For the compound `CCCn1nnnc1COC(=O)C1COc2ccc(Cl)cc2C1` (configuration not stated), the INHIBITION turned out to be 32.3%.

Consider `CC(NC(=O)COC1CCCC1)c1nc(-c2ccccc2)c[nH]1` (configuration not stated), for which the INHIBITION was found to be -43.3%.

For `O=C(NC1CCN(CC2CC2)C1)c1ccc(C(=O)c2cc[nH]c2)cc1` (configuration not stated), the INHIBITION came out at 10.6%.

Turning to `O=C(C1CC1)N1CCCCCC1C1CCN(c2ncccn2)CC1` (configuration not stated), the INHIBITION is on record as 22.3%.

As to `Cc1ncc2c(c1-c1noc(-c3cscn3)n1)CCNC2`, the INHIBITION worked out at 58.8%.

On to `COc1ccc(C)cc1C1(CNc2cncc(Cl)n2)CCOCC1`, for which the INHIBITION is listed as -60.3%.

Turning to `CCn1cnc(NC(=O)N2CCC(c3ccc(Cl)cc3)C2)n1` (configuration not stated), the INHIBITION is given as 58.2%.

Consider `COc1cc(/C=C/c2ncc(C(=O)O)s2)cc(Cl)c1OC`, for which the INHIBITION amounted to 41.5%.

Regarding `CN1CCN(c2nsc(-c3cccnc3)c2C#N)CC1`, the INHIBITION is on record as 62.3%.

For `Cc1cc2c(N)nc(=O)n(CC(=O)Nc3ccccc3)c2s1`, the INHIBITION is given as 1.45%.

In the case of `O=C1N(CCc2ccccc2)CCCC12CCN(C(CO)CO)C2` (configuration not stated), the INHIBITION turned out to be -33.9%.

As to `Cc1nnc(N2CCCC3(CN(Cc4cnn(C)c4)CCO3)C2)o1` (configuration not stated), the INHIBITION is listed as 41.2%.

`Cc1nn(C)cc1CN1CCCC(n2c(=O)oc3ccc(Cl)cc32)C1` (configuration not stated): the INHIBITION was determined as 36%.

As for `O=C(c1cn(-c2ccc(C(F)(F)F)cn2)nn1)N1CCCCCC1`, the INHIBITION came out at 46.1%.

Take `c1ccc(CNc2cc(C3CCCNC3)ccn2)nc1` (configuration not stated): the INHIBITION is 7.775%.

Regarding `Cn1c(CN2CCOC(CCc3ccncn3)C2)nc2ccccc21` (configuration not stated), the INHIBITION was found to be 38.8%.

Take `COc1ccc(F)cc1C(=O)N1C[C@@H]2CC[C@H]1CN(c1ncccn1)C2`: the INHIBITION was 10.7%.

For `CCN1CCCC1CN(Cc1ccoc1)CC1CCN(CCOC)CC1` (configuration not stated), the INHIBITION is given as 53.7%.

For `COc1cc(CNC(c2ccccc2)c2nccn2C)cc(OC)c1` (configuration not stated), the INHIBITION is -76.15%.

As for `CCCc1nc(Nc2cccc(C(N)=O)c2)c2c(n1)c(C)nn2CC`, the INHIBITION amounted to -28.15%.

As to `CC(c1ccncc1)N(CCN(C)C)C(=O)Nc1ccc(Cl)cc1` (configuration not stated), the INHIBITION amounted to 8.49%.

Take `C[C@@H]1CN(C(=O)Cc2ccsc2)C[C@]12CCN(CCN(C)C)C2=O`: the INHIBITION stood at 26%.

`O=C(c1ccc(F)c(F)c1)N1CCN2CCCC2C1` (configuration not stated): the INHIBITION worked out at 9.52%.

As to `CC(=O)NC1CCN(c2cc(-c3ccccc3)nc3c(C)c(C)nn23)C1` (configuration not stated), the INHIBITION is recorded as -3.58%.

Consider `CSCc1cc(F)ccc1CNCc1ncc[nH]1`, for which the INHIBITION was determined as 63.3%.

Consider `O=C1CC2(CCCCN2C(=O)c2ccncc2)CN1CC1CC1` (configuration not stated), for which the INHIBITION is recorded as 23.5%.

Regarding `CCCc1nc(C)cc(NCc2ccc(S(N)(=O)=O)cc2)n1`, the INHIBITION is reported as 18.5%.

As for `COc1ccc(CCC(=O)N2CCNCC2C(=O)N2CCCC2)cc1` (configuration not stated), the INHIBITION is recorded as 32.1%.

`Cc1ccc(C(=O)N(C)Cc2csc(Br)c2)c(=O)[nH]1`: the INHIBITION is listed as 21.8%.

On to `CN1CCC(N(C)CCC(=O)N2CCC(Cc3ccc(F)cc3)CC2)C1` (configuration not stated), for which the INHIBITION is listed as 66.4%.

As for `Cc1cc(C(F)F)nn1C(C)C(=O)NCc1ncc[nH]1` (configuration not stated), the INHIBITION is given as -1.21%.

In the case of `CNC(=O)N1CC[C@@H]2CN(Cc3ccccc3)S(=O)(=O)[C@@H]2CC1`, the INHIBITION is 23.1%.

For `COCCCNc1c(-c2ccc(C)cc2)c(=O)c1=O`, the INHIBITION stood at 35.1%.

Take `O=C1NC2(CCN(Cc3nccs3)CC2)CC1c1ccncc1` (configuration not stated): the INHIBITION is given as 48.9%.

`O=C(NCc1ccccc1F)NCC(O)c1cccc(F)c1` (configuration not stated): the INHIBITION amounted to -24.3%.

For the compound `O=C1COc2cc(C(=O)NS(=O)(=O)c3ccccc3F)ccc2N1`, the INHIBITION was 50.4%.

Regarding `CNc1cc(-c2cccc(CN)c2)c2cc[nH]c2n1`, the INHIBITION is listed as 5.91%.

Turning to `CCOc1ncccc1NC(=O)N1CCN(CC(=O)NC)CC1`, the INHIBITION was -22.91%.

Consider `COC(=O)c1ccc(CNCc2cn(C)nc2C)cc1`, for which the INHIBITION came out at 70.8%.

Turning to `CN1CCOC(C)(C(=O)Nc2nc(C(C)(C)C)cs2)C1` (configuration not stated), the INHIBITION is on record as 7.5%.

For `Cc1ccc2cccc(Oc3nc(C)c(C(=O)O)s3)c2n1`, the INHIBITION is recorded as 12.7%.

As for `Nc1ncnc2nc(C3CCCCN3)ccc12` (configuration not stated), the INHIBITION is 26.45%.

With `CN(C)c1ccccc1CN1CCCC(N2CCCC2=O)C1` (configuration not stated), the INHIBITION is recorded as 51.7%.

For `CC(C)COCCCNC(=O)NC(C)c1ccc(-n2cncn2)cc1` (configuration not stated), the INHIBITION was -12.3%.

Consider `Cc1noc([C@H]2C[C@@H]3CCN(C(=O)c4cccn4C)C[C@H]3O2)n1`, for which the INHIBITION was determined as 25.8%.

In the case of `O=C(Cn1cccn1)Nc1ccc(N2CCOCC2)cc1`, the INHIBITION was 68.9%.

In the case of `Cn1ccnc1CN1CCCC1Cn1cccn1` (configuration not stated), the INHIBITION is on record as -14%.

For `CC(O)CN1CCN(C(=O)c2cc3ccccc3n2C)CC1` (configuration not stated), the INHIBITION is 66.8%.

On to `Cc1nc(C(C)C)ncc1C(=O)N1CCc2c(nc(N(C)C)[nH]c2=O)C1`, for which the INHIBITION is recorded as 50.1%.

Take `CCN(Cc1cnn(C)c1)C[C@H]1CC[C@@H](Cc2cccc(CN)c2)O1`: the INHIBITION is 15.1%.

Turning to `COc1ccc(OCC2CCCN(Cc3ccncc3)C2)cc1` (configuration not stated), the INHIBITION is 46.3%.

For `COc1cccc([C@@H]2N[C@H](c3nccs3)Cc3ccsc32)c1OC`, the INHIBITION turned out to be 49.2%.

As to `CCC(Nc1nc(C(C)C)nc2c1cnn2C)c1ccc(O)cc1` (configuration not stated), the INHIBITION is 15.5%.

For the compound `CN(C)c1nc2c(c(N3CCCC4(CC3)CNC(=O)O4)n1)CCCC2` (configuration not stated), the INHIBITION is -26.8%.

In the case of `N#Cc1ccc(OCCCN2CCOC(Cn3cncn3)C2)cc1` (configuration not stated), the INHIBITION was determined as 36.1%.

Take `Cc1cc(-c2cc(S(=O)(=O)N3C[C@H](C4CC4)[C@@H](N)C3)c(C)s2)on1`: the INHIBITION was 45.3%.

For `Cc1cccc(CN2CCCC3(CCN(C4CCSCC4)C3)C2=O)c1` (configuration not stated), the INHIBITION is reported as 39.9%.

Consider `CS(=O)(=O)CCN1C[C@H](NC(=O)c2cnc(O)cn2)[C@@H](C2CC2)C1`, for which the INHIBITION is -3.43%.

Take `CCc1cnc(CN(C(C)=O)C2CCN(CC(=O)N3CCCC3)C2)o1` (configuration not stated): the INHIBITION is reported as 30.6%.

With `CN(Cc1cc2n(n1)CCN(C(=O)[C@H]1CCCO1)C2)Cc1nccs1`, the INHIBITION was found to be 50.3%.

`Cc1c(I)cccc1C(=O)NCc1nnc[nH]1`: the INHIBITION was found to be 51.5%.

Regarding `O=C(NC1CCCC1)[C@H]1CC[C@@H]2[C@@H](CCN2c2ncc(F)cn2)O1`, the INHIBITION was determined as -9.54%.

In the case of `CN(C)CC1(O)CCN(C(=O)Cc2ccc3c(c2)CCCC3)C1` (configuration not stated), the INHIBITION was 20.6%.

Consider `COc1c(CNCCNC(=O)c2ccccc2)c(C)nn1C`, for which the INHIBITION worked out at 15.3%.

Take `CCc1cnc(N2C[C@@H](NC(=O)c3cscn3)[C@H]3COC[C@H]32)nc1`: the INHIBITION was determined as -82.5%.

Consider `CN(Cc1ccco1)C(=O)C1=NN(C)C(=O)CC1`, for which the INHIBITION is -14.3%.

Consider `Cc1noc(C(C)C)c1C(=O)NCCN1CCOCC1`, for which the INHIBITION is recorded as -31.8%.

`COCCN(C)C(=O)c1cc2c(s1)CCN2C(=O)C1CC1`: the INHIBITION is 37.5%.

With `COc1ccc(Cl)cc1S(=O)(=O)N(C)CC(=O)Nc1cccnc1`, the INHIBITION was 33.4%.

For the compound `Cc1c(C(N)=O)sc2nc(C(F)(F)F)ccc12`, the INHIBITION was determined as 54.5%.
